Tests used:
Assay in all cases: PBM binding z-score (relative to random genomic background probes); higher = stronger binding; sequences stand for … in GC…GCGATTGACAGCGTAGAATGAAGG
[1] = tested on: RARb homodimer (NR concentration 270 nM)
Method in brief: (§1)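 On custom Agilent 4×180K arrays, double-stranded probes with 34-nt variable regions carried direct-repeat seeds, single-nucleotide variants, half-site ablations or random human genomic background. Ligand-free nuclear receptor dimers were applied for 1 h, and binding was read with antibodies against each partner (one per run). Binding z-scores come from regression-normalized fluorescence, with the random background probes as reference.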

[2] = tested on: RARg:RXRa (NR concentration 270 nM, RXRa partner concentration 90 nM)
Method in brief: as §1

[3] = tested on: RARg homodimer (NR concentration 270 nM)
Method in brief: as §1

[4] = tested on: RXRa DBDmut IVT, anti-RXR (DBD mutation: RXRa K156A/R161A, NR concentration 90 nM)
Method in brief: as §1

[5] = tested on: RXRa homodimer (NR concentration 180 nM)
Method in brief: as §1

[6] = tested on: THRa:RXRa (NR concentration 90 nM, RXRa partner concentration 90 nM)
Method in brief: as §1

[7] = tested on: THRa homodimer (NR concentration 90 nM)
Method in brief: as §1

[8] = tested on: VDR homodimer (NR concentration 270 nM)
Method in brief: as §1

Row | Sequence | PBM binding z-score [1] | PBM binding z-score [2] | PBM binding z-score [3] | PBM binding z-score [4] | PBM binding z-score [5] | PBM binding z-score [6] | PBM binding z-score [7] | PBM binding z-score [8]
1 | CCAGACAGGTGAGAAAGTAACTCAGCCTCGATTA | 0.0469 | 0.0483 | 0.249 | 0.169 | 0.0557 | -0.0555 | -0.123 | -0.255
2 | CGTCCAAGGTCAAGGCTAGGTCAGTGAAAGCATT | 4.89 | 7.82 | 7.4 | 3.43 | 6.77 | 4.49 | 3.29 | 2.58
3 | TATGCTAGGTCAGTTGGTCAGCTAACGAGCTGCC | 2.5 | 2.62 | 3.34 | -0.0461 | 1.06 | 1.3 | 0.034 | -0.256
4 | GCTTGTAGATCAATGTTAAGAAAGACTAAGCTAA | -0.892 | -0.411 | -0.155 | 0.255 | -0.609 | -0.166 | -1.2 | -0.713
5 | CCGGCTGGGGCAAGGTTACCATAACGCACAGCCA | 1.41 | 1.14 | 1.27 | -1.12 | 1.14 | 1.03 | -0.0935 | -0.883
6 | TCTATTTGTTGATTAGGGCAACCGAAACAGCGGA | 0.77 | 0.864 | 0.859 | 1.28 | 0.492 | 0.89 | 0.561 | 0.505
7 | CCTTACGCGTCACGAGGTTATAGCACGACGAGCG | 0.644 | 0.881 | 0.604 | 0.705 | 1.38 | 1.51 | 0.967 | 0.734
8 | TCATATAGGTAAAAGGTGAAAGCCGGTGTGGTAA | 1.74 | 2.11 | 0.955 | 1.45 | 2.92 | 1.56 | 8.19e-05 | -0.0743
9 | CCTGCTAGGTCATGGTCAGCTAATCTACAGTATG | 3.24 | 4.01 | 4.52 | 1.9 | 2.92 | 3.06 | 1.39 | 0.473
10 | CAAACTAGTTCACAGAGGTCAAAGTCCGTGCGTA | 4.92 | 6.03 | 5.68 | 3.93 | 6.83 | 4.01 | 1.93 | 7.92
11 | CCAAGCAGGCCAATCTGGGTCACTCAAGGCTTGA | 2.26 | 1.4 | 1.34 | 0.0779 | 1.25 | 3.74 | 0.319 | 0.154
12 | GCATATAGGTAATACATGGTGAAAGTCCGATTGT | -0.181 | 0.00391 | 0.437 | 0.319 | 0.441 | 0.327 | -0.218 | 0.32
13 | CGAACTAGGTCAGAACAGGACAGTGCAGGATGAT | 2.14 | 2.44 | 3.46 | 0.591 | 1.26 | 3.38 | 0.224 | 0.113
14 | GCGACTGGGGCACAGCAGGTTACCATAAGGTTGG | 1.23 | 0.566 | 0.841 | -0.647 | 0.331 | 2.47 | -0.0588 | -0.59
15 | AATACAGGGTCATCGTAGGCCAGAGCACGCACAG | 3.55 | 5.92 | 5.24 | 3.61 | 6.36 | 4.52 | 1.4 | 3.18
16 | CGTCACAGTTCAAGGTAACGTAACAGAAAGCAGC | 1.63 | 2.45 | 2.53 | 2.69 | 2.14 | 2.24 | 1.24 | 1.53
17 | CGTCCAAGGTCATAGGAGGCCAGTGAAGACAGAT | 4.11 | 5.88 | 5.84 | 3.97 | 5.41 | 4.9 | 2.32 | 3.03
18 | ACTATTAGCTGACTTAGGGCAACCGATACGACGC | 0.665 | 0.504 | 0.628 | 0.619 | 0.197 | 0.454 | 0.576 | -0.00444
19 | ACTCGTTGGTCAGCTGAGGTCACACACAATTCGG | 4.41 | 4.16 | 4.25 | 1.3 | 4.06 | 5.18 | 5.14 | 3.72
20 | GATACAGCGTCAGCTAGAGGCCAGAGTATGGAAA | -0.524 | -0.0653 | 0.0489 | -0.648 | -0.444 | -0.787 | -0.942 | -0.804
21 | AATATAGGGTCACTAGGCCAGAGTAGGTACGAAT | 3.3 | 5.24 | 4.94 | 2.94 | 5.71 | 3.61 | 1.67 | 2.21
22 | ACTAGTTGGTCAGCTGAGGTCACACGCAATTCGG | 4.17 | 4.1 | 4.4 | 1.4 | 4.02 | 5 | 5.12 | 3.63
23 | ACTATTAGTTGGGACGAGGGCAACCGATAGGTTG | 1.37 | 0.644 | 0.82 | 0.0733 | 0.516 | 1.64 | 0.629 | 1.12
24 | ACTAGTTGGTCTGCTGAGGTCACACACAATTCGG | 3.79 | 3.33 | 2.94 | 1.37 | 3.45 | 4.32 | 5.25 | 3.1
25 | TCTGCTAGGTCAGTTAGTCAGCTAACGAGCTGCC | 1.99 | 2.4 | 3.3 | 0.561 | 0.813 | 0.906 | -0.364 | -0.726
26 | TCTTGTAGATCAGCAGGTTACGAAAGCTGGCCAA | 0.128 | -0.124 | -0.187 | 0.505 | 0.318 | 0.29 | -0.291 | -0.293

Row | Sequence | PBM binding z-score [1] | PBM binding z-score [2] | PBM binding z-score [3] | PBM binding z-score [4] | PBM binding z-score [5] | PBM binding z-score [6] | PBM binding z-score [7] | PBM binding z-score [8]
27 | CCCGACAGGTGAGAAGGTAACTCAGCCTCGATTA | 0.604 | 0.562 | 0.328 | -0.142 | 0.298 | 0.229 | 0.474 | -0.11
28 | TCATATAGCTAAAAGGTGAAAGTCGGTGTGGTAA | 1.42 | 0.817 | 0.551 | 0.962 | 1.4 | 0.958 | 0.0793 | -0.201
29 | TCTTGTCGATCAGCAGGTTAAGAAAGCTGGCCAA | 0.242 | -0.108 | -0.509 | 0.615 | 0.217 | 0.316 | -0.476 | -0.421
30 | CGTCCAAGGTCAGAGAGATCAGTGAATGCCGAGT | 3.33 | 4.47 | 5.03 | 2.73 | 3.39 | 3.31 | 1.57 | 1.58
31 | CGAACTAGGTCAGAACAGGGCAGTGAAGGATGAT | 2.52 | 2.65 | 3.35 | 0.463 | 1.28 | 2.69 | 0.148 | 0.0633
32 | ATATGTAGGTAAAGGGTCATTCAGGTTGGTTCGC | 4.14 | 4.11 | 3.22 | 2.01 | 4.98 | 3.26 | 1.71 | 4.15
33 | ATCGAAAGGTCGAGGTGAGTATAGAGAAAGGGAA | 2.86 | 4.31 | 4.51 | 0.657 | 4.3 | 2.81 | 0.624 | 0.373
34 | CTCGAAACGTCGGTTGAGGTGAGTATACGGATAA | -0.165 | 0.0462 | 0.0959 | -0.0246 | -0.0266 | 2.55 | 1.2 | -0.242
35 | CGAACTAGCTCATTGACAGGACAGTGAATAGTAA | 0.184 | -0.00563 | 0.0455 | 0.00616 | -0.33 | -0.0508 | -0.291 | -0.0514
36 | TGTAAAAGTTCAAAGGTAACGTAAGTATCCACAC | 3.5 | 5.35 | 5.12 | 4.06 | 6.28 | 3.53 | 0.192 | 2.83
37 | CCTCGGAAGACAACAGGAGGTCAGAGCTGCCAGA | 2.77 | 1.94 | 1.99 | -0.3 | 1.69 | 2.04 | 0.668 | 1.28
38 | ATCTCTAGGTAACCAAGTTCTGTGAATGCCGAAC | 0.202 | 0.225 | 0.194 | -0.0032 | 0.246 | 0.718 | 0.76 | 0.355
39 | CCTCGGAGGACAGAAGGTCATAGCTGTCCGCTTT | 3.97 | 4.4 | 3.92 | 0.657 | 3.43 | 2.95 | 0.318 | 1.45
40 | CCTAGTTGGTGAGGAGGTCACACACCGGATATGA | 3.83 | 4.09 | 3.23 | 0.474 | 3.91 | 3.34 | 2.03 | 2.53
41 | CTCGAAAGGTCGTGCTCAGGTGATTATACCAAAC | 2.98 | 4.97 | 4.05 | 2.27 | 4.89 | 3.89 | 1.39 | 1.25
42 | GCTTGGAGGACAAGGTCAGAGCTTTGTCCGTAGA | 3.25 | 3.03 | 3.61 | 0.782 | 2.37 | 3.02 | 1.46 | 0.256
43 | GCATATAGGTAATACAAGGTGCAAGTCCGATTGT | -0.0695 | 0.291 | 0.14 | 0.314 | 0.27 | 1.52 | -0.516 | 0.533
44 | AGAACGAGGGCAATGAGTTGATAGCTCGGGTGGC | 0.713 | 0.827 | 1.26 | 1.77 | 0.484 | 0.779 | -0.312 | 2.69
45 | TATACAGGGTCAAAGGCCATAGTACGAATGTCGA | 3.79 | 5.96 | 5.29 | 3.05 | 7.75 | 3.78 | 0.843 | 3.25
46 | ACTTACGGGTCAACGAGGTTATACCACGCGTATA | 3.79 | 5.84 | 5.48 | 3.08 | 6.66 | 3.97 | 1.34 | 4.44
47 | GCTAGCAGGCCATTTGGGTCACCCAATGACGGGC | 2.08 | 1.52 | 1.58 | -0.734 | 1.16 | 2.19 | 0.834 | 0.435
48 | CCTATTAGTTGCCCATAAGGGCAACCGAAGCTCG | 1.75 | 0.539 | 0.688 | 0.215 | 0.507 | 1.65 | 1.67 | 0.922
49 | CAAACTAGGTCAAGGTCAGAGTCGGTTTGTGCCA | 4.8 | 5.32 | 6.42 | 2.33 | 4.6 | 4.29 | 3.28 | 2.79
50 | TCTGCTAGGTCATTTGGTCAGCTAACGAGCTGCC | 2.97 | 3.84 | 4.17 | 2.58 | 2.34 | 2.42 | 0.658 | 1.49
51 | CCTAGCAGGCCAATCCGGGTCACTCAAGGCTTGA | 2.35 | 1.67 | 1.42 | 0.0497 | 1.65 | 4.38 | 1.72 | 0.638
52 | CCAACTGGGGCAGAAAGGTTACCATACCATCCGG | 2.5 | 1.72 | 1.37 | -0.546 | 1.76 | 1.06 | 0.0988 | -0.202
